Our source for the outcome and AC50 values is PubChem BioAssay (EPA / NIEHS).

The source made the active and inactive calls. How the source made its calls: active means hit-call score of the fitted dose curve at least 0.9, where 1 is the maximum; inactive means score below 0.9.

Apoptosis regulator Bcl-2 (Homo sapiens), sequence (P10415 whole entry, looked up): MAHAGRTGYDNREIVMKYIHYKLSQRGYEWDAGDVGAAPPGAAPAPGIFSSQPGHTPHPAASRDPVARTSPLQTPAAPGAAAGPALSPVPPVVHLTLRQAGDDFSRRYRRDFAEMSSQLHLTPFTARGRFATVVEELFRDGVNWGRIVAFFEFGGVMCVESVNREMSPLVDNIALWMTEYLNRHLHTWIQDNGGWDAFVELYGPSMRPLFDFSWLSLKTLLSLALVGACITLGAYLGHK

Read-out in the first assay: Apolipoprotein A-V (APOA5) gene, APOA5 (gene 116519)
Put plainly: LTEA_HepaRG_APOA5: Life Technologies and Expression Analysis (LTEA) Assay for Apolipoprotein A-V (APOA5) gene using HepaRG (AID 2283474). Particulars: mRNA level, 48 h; actives raise or lower the signal. An outline of the steps: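 Concentration-response of APOA5 expression in HepaRG: eight half-log doses to 100 uM, 48 h, qRT-PCR normalized to ACTB/GAPDH/POLR2A, bidirectional fitting with 0.5% DMSO as baseline.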
As for `Brc1ccc(Oc2ccccc2)cc1`, the compound was called inactive.

For the compound `Oc1ccc2ccc3cccc4ccc1c2c34`, the compound was classed as inactive.

In the case of `CNC(=O)Oc1cccc2c1OC(C)(C)C2`, the call was inactive.

For `Nc1ccc([N+](=O)[O-])cc1`, the result was inactive.

On to `CN(C)[C@@H]1C(=O)C(C(N)=O)=C(O)[C@@]2(O)C(=O)C3=C(O)c4c(O)cccc4[C@@](C)(O)[C@H]3C[C@@H]12`, for which the result was inactive.

With `c1ccc(NNc2ccccc2)cc1`, the outcome was inactive.

In the case of `C1=Cc2cccc3cccc1c23`, the compound was called inactive.

For `CC(C)COC(=O)c1ccccc1C(=O)OCC(C)C`, the outcome was inactive.

For the compound `C[C@]12C=CC3=C4CCC(=O)C=C4CC[C@H]3[C@@H]1CC[C@@H]2O`, the result was inactive.

Consider `COC(=O)c1ccccc1N`, for which the call was inactive.

Take `CC(C)(C)OOC(=O)c1ccccc1`: the result was inactive.

Consider `CCCCC(CC)COC(=O)c1ccc(C(=O)OCC(CC)CCCC)c(C(=O)OCC(CC)CCCC)c1` (centres undefined), for which the compound was classed as inactive.

In general, AC50 refers to the concentration giving half of the maximal activity seen. Turning to `CCC[CH2][Sn]([Cl])([CH2]CCC)[CH2]CCC`, the AC50 was 2.03 µM (active).

Regarding `[Cl-].[Cl-].[Hg+2]`, the call was inactive.

As for `Cc1ccc(N)c(N)c1`, the compound was called inactive.

With `CC(O)CCO` (centres undefined), the compound was called inactive.

In the case of `Cc1ccc(N=C=O)cc1N=C=O`, the compound was classed as inactive.

On to `O=[N+]([O-])C(Br)(CO)CO`, for which the result was inactive.

Turning to `CCN(CC)N=O`, the outcome was inactive.

Turning to `Clc1ccc(C(c2ccc(Cl)cc2)C(Cl)Cl)cc1`, the concentration at half-maximal activity (AC50) is 60.5 µM (active).

On to `CC(C)(O)c1cnn2c(-c3ccc(F)c(-c4c(F)cccc4C#N)c3)cnc2n1`, for which the compound was called inactive.

On to `OCCCBr`, for which the outcome was inactive.

As to `Nc1ccc(N=Nc2ccccc2)cc1`, the AC50 is 17.7 µM (active).

Regarding `ClC1=C(Cl)[C@]2(Cl)[C@H]3[C@H]([C@@H]4C=C[C@H]3C4)[C@@]1(Cl)C2(Cl)Cl`, the outcome was inactive.

Consider `Nc1ccc(Cl)cc1N`, for which the AC50 was 16.2 µM (active).

On to `[As]#[In]`, for which the outcome was inactive.

With `CO[C@@H]1[C@H](OC(=O)NC(=O)CCl)CC[C@]2(CO2)[C@H]1[C@@]1(C)O[C@@H]1CC=C(C)C`, the compound was called inactive.

`CCCCCOC(=O)c1ccccc1C(=O)OCCCCC`: the result was inactive.

Read-out in another assay: Apoptosis regulator Bcl-2 (Homo sapiens) (UniProt P10415)
Put plainly: LTEA_HepaRG_BCL2: Life Technologies and Expression Analysis (LTEA) Assay for Bcl-2 gene using HepaRG (AID 2283475). Particulars: mRNA level, 48 h; actives raise or lower the signal. An outline of the steps:
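qRT-PCR of BCL2 transcript, normalized to three housekeeping genes (ACTB, GAPDH, POLR2A), after 48 h chemical exposure of HepaRG cells; concentrations top 100 uM with half-log dilutions, 0.5% DMSO vehicle, duplicates; changes up or down fitted relative to vehicle.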
Turning to `Brc1ccc(Oc2ccccc2)cc1`, the call was inactive.

Regarding `Oc1ccc2ccc3cccc4ccc1c2c34`, the result was inactive.

Consider `CNC(=O)Oc1cccc2c1OC(C)(C)C2`, for which the outcome was inactive.

In the case of `Nc1ccc([N+](=O)[O-])cc1`, the compound was called inactive.

For `CN(C)[C@@H]1C(=O)C(C(N)=O)=C(O)[C@@]2(O)C(=O)C3=C(O)c4c(O)cccc4[C@@](C)(O)[C@H]3C[C@@H]12`, the compound was called inactive.

Turning to `c1ccc(NNc2ccccc2)cc1`, the call was inactive.

As for `C1=Cc2cccc3cccc1c23`, the result was inactive.

`CC(C)COC(=O)c1ccccc1C(=O)OCC(C)C`: the outcome was inactive.

Consider `C[C@]12C=CC3=C4CCC(=O)C=C4CC[C@H]3[C@@H]1CC[C@@H]2O`, for which the AC50 is 14.8 µM (active).

As for `COC(=O)c1ccccc1N`, the call was inactive.

Take `CC(C)(C)OOC(=O)c1ccccc1`: the outcome was inactive.

On to `CCCCC(CC)COC(=O)c1ccc(C(=O)OCC(CC)CCCC)c(C(=O)OCC(CC)CCCC)c1` (centres undefined), for which the compound was called inactive.

`CCC[CH2][Sn]([Cl])([CH2]CCC)[CH2]CCC`: the AC50 was 3.08 µM (active).

Take `[Cl-].[Cl-].[Hg+2]`: the result was inactive.

As for `Cc1ccc(N)c(N)c1`, the outcome was inactive.

For the compound `CC(O)CCO` (centres undefined), the compound was classed as inactive.

In the case of `Cc1ccc(N=C=O)cc1N=C=O`, the AC50 is 23.6 µM (active).

For the compound `O=[N+]([O-])C(Br)(CO)CO`, the outcome was inactive.

On to `CCN(CC)N=O`, for which the compound was called inactive.

Turning to `Clc1ccc(C(c2ccc(Cl)cc2)C(Cl)Cl)cc1`, the call was inactive.

Turning to `CC(C)(O)c1cnn2c(-c3ccc(F)c(-c4c(F)cccc4C#N)c3)cnc2n1`, the compound was called inactive.

Regarding `OCCCBr`, the compound was classed as inactive.

Regarding `Nc1ccc(N=Nc2ccccc2)cc1`, the outcome was inactive.

`ClC1=C(Cl)[C@]2(Cl)[C@H]3[C@H]([C@@H]4C=C[C@H]3C4)[C@@]1(Cl)C2(Cl)Cl`: the compound was called inactive.

Consider `Nc1ccc(Cl)cc1N`, for which the AC50 is 28.8 µM (active).

On to `[As]#[In]`, for which the outcome was inactive.

Regarding `CO[C@@H]1[C@H](OC(=O)NC(=O)CCl)CC[C@]2(CO2)[C@H]1[C@@]1(C)O[C@@H]1CC=C(C)C`, the compound was called inactive.

As for `CCCCCOC(=O)c1ccccc1C(=O)OCCCCC`, the call was inactive.

Read-out in the next assay: Bcl-2 (BID) gene, BID (gene 637)
Put plainly: LTEA_HepaRG_BID: Life Technologies and Expression Analysis (LTEA) Assay for Bcl-2 (BID) gene using HepaRG (AID 2283476). Particulars: mRNA level, 48 h; actives raise or lower the signal. The gist of the method:
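Duplicate 48 h treatments of HepaRG cells in serum-free induction medium spanned 100 uM downward in half-log steps, 0.5% DMSO. Transcript change quantified by qRT-PCR against three housekeeping genes, fitted up or down versus DMSO.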
In the case of `Brc1ccc(Oc2ccccc2)cc1`, the call was inactive.

On to `Oc1ccc2ccc3cccc4ccc1c2c34`, for which the call was inactive.

As for `CNC(=O)Oc1cccc2c1OC(C)(C)C2`, the compound was called inactive.

In the case of `Nc1ccc([N+](=O)[O-])cc1`, the call was inactive.

On to `CN(C)[C@@H]1C(=O)C(C(N)=O)=C(O)[C@@]2(O)C(=O)C3=C(O)c4c(O)cccc4[C@@](C)(O)[C@H]3C[C@@H]12`, for which the call was inactive.

For the compound `c1ccc(NNc2ccccc2)cc1`, the outcome was inactive.

For the compound `C1=Cc2cccc3cccc1c23`, the compound was called inactive.

On to `CC(C)COC(=O)c1ccccc1C(=O)OCC(C)C`, for which the call was inactive.

With `C[C@]12C=CC3=C4CCC(=O)C=C4CC[C@H]3[C@@H]1CC[C@@H]2O`, the result was inactive.

With `COC(=O)c1ccccc1N`, the outcome was inactive.

In the case of `CC(C)(C)OOC(=O)c1ccccc1`, the compound was called inactive.

`CCCCC(CC)COC(=O)c1ccc(C(=O)OCC(CC)CCCC)c(C(=O)OCC(CC)CCCC)c1` (centres undefined): the outcome was inactive.

`CCC[CH2][Sn]([Cl])([CH2]CCC)[CH2]CCC`: the call was inactive.

Turning to `[Cl-].[Cl-].[Hg+2]`, the result was inactive.

For the compound `Cc1ccc(N)c(N)c1`, the call was inactive.

Regarding `CC(O)CCO` (centres undefined), the outcome was inactive.

For `Cc1ccc(N=C=O)cc1N=C=O`, the outcome was inactive.

For the compound `O=[N+]([O-])C(Br)(CO)CO`, the outcome was inactive.

On to `CCN(CC)N=O`, for which the compound was called inactive.

As for `Clc1ccc(C(c2ccc(Cl)cc2)C(Cl)Cl)cc1`, the result was inactive.

As for `CC(C)(O)c1cnn2c(-c3ccc(F)c(-c4c(F)cccc4C#N)c3)cnc2n1`, the compound was classed as inactive.

For the compound `OCCCBr`, the call was inactive.

`Nc1ccc(N=Nc2ccccc2)cc1`: the AC50 was 50 µM (active).

Turning to `ClC1=C(Cl)[C@]2(Cl)[C@H]3[C@H]([C@@H]4C=C[C@H]3C4)[C@@]1(Cl)C2(Cl)Cl`, the compound was classed as inactive.

Regarding `Nc1ccc(Cl)cc1N`, the result was inactive.

In the case of `[As]#[In]`, the compound was classed as inactive.

Take `CO[C@@H]1[C@H](OC(=O)NC(=O)CCl)CC[C@]2(CO2)[C@H]1[C@@]1(C)O[C@@H]1CC=C(C)C`: the outcome was inactive.

Take `CCCCCOC(=O)c1ccccc1C(=O)OCCCCC`: the compound was classed as inactive.
